Most compounds without a hit are left out; they make up all but 2.4% or so of the library.
ANO1 block = mouse TMEM16A channel inhibition, primary screen; Q8BHY3; HEK293 TMEM16A/YFP iodide influx fluorescence, ionomycin; normalized B-score (activity score, 25-100; higher = stronger inhibition) at 10 µM; actives 1.2% (n = 310,000); AID 588511;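 active means ratio plate-corrected score three or more library SD toward inhibition, starting fluorescence score within five deviations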;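 further: score derived from kinetic fluorescence span divided by baseline fluorescence per well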
RTF Ca sens inh = cardiac RTF calcium desensitization. IANBD-labeled cardiac RTF, Ca2+ fluorescence. inhibition, % at 7.15 µM. AID 493244. P19429+P45379. actives 0.12% (n = 340,000);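 active means inhibition above the mean inhibition of all tested compounds plus 3 SD, cut at about 17% in these data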;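 further: assay run at fixed EC70 calcium of 1.6 mM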
CRFBP-R2 agonist = agonists of human CRF-binding protein/CRF-R2 receptor complex; HEK293 CRF-R2/CRF-BP, calcium dye fluorescence (FLIPR); percent of saturating CRF peptide response; activation, % at 13.2 µM; actives 0.46% (n = 350,000); AID 588473;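 active means activation of at least 50%, plus an integration ratio under a set limit after plate pattern correction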
ANO1 activ = mouse TMEM16A channel activation, primary screen; Q8BHY3; HEK293 TMEM16A/YFP-H148Q/I152L, iodide quench fluorescence; stronger effect = lower value; B-score at 10 µM; actives 0.3% (n = 340,000); AID 623877;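 active means fluorescence-ratio B-score plate-corrected deviation score at least 3 library SD below zero, with starting fluorescence score within 5 deviations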;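 further: channel opened by trigger with iodide after compound preincubation; score built on the fluorescence ratio of max minus min over baseline; more negative score means more quench and so TMEM16A activation or potentiation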
cardiac RTF act = cardiac RTF calcium sensitization; P19429+P45379; IANBD-labeled TnC RTF fluorescence at EC20 calcium; 0% EC20 calcium, 100% full calcium; activation, % at 7.2 µM; actives 0.24% (n = 340,000); AID 493008;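 active means activation above the mean over all tested compounds plus 3 SD, cut at about 30% in these data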;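 further: rise in fluorescence read as greater calcium sensitivity of cardiac thin filaments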
CRFR2-BP antag = blocks CRF-induced signaling of the CRF-BP/CRF-R2 complex. AID 588475. inhibition, % at 11.8 µM. actives 0.59% (n = 350,000). HEK293 CRF-R2/CRF-BP, CRF-induced calcium fluorescence;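 active means inhibition of the ligand-induced calcium signal above about 50% at the single tested concentration, limit read from the data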
TMEM16A reconf = TMEM16A (mouse) chloride channel inhibition, re-confirmation | HEK293 TMEM16A/YFP-H148Q, iodide quench fluorescence; ionomycin added to raise cell calcium | inhibition, % at 10 µM | shares compounds with ANO1 block | AID 652189 | actives 39% (n = 2,300);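 active means mean duplicate percent inhibition, scaled so buffer wells are 0 and the reference blocker 100, over three buffer SD above buffer mean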
HEK293 Ca mobil = alters calcium mobilization in TMEM16A HEK293 cells, counter-screen | shares compounds with ANO1 block | TMEM16A/YFP HEK293, Fluo4 calcium mobilization | calcium response (% of ionomycin), % at 10 µM | actives 2% (n = 2,300);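 active means duplicate-averaged calcium signal over 20% of the ionomycin maximum, relative to buffer baseline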;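 further: each well's signal is peak minus trough fluorescence divided by its pre-addition baseline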
YFP-HEK293 quench = parental YFP-HEK293 iodide quench counter-screen activity; shares compounds with ANO1 block; ionomycin; YFP ratio F(max-min)/F0 at 10 µM; 2,300 tested, under 10 active; AID 652233;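 active means yellow fluorescent protein signal ratio exceeding the buffer control mean by over 5 SD of those controls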;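 further: ratio is mean of duplicate wells from kinetic YFP trace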
ClC-1 inh = rat ClC-1 inhibition, TMEM16A specificity screen; shares compounds with ANO1 block; CHO ClC-1-YFP, iodide influx fluorescence quench; iodide control reads 0, buffer control 100; ratio percent, % at 10 µM; 2,300 tested, under 10 active; AID 652236;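 active means duplicate-mean ratio percent above the mean of iodide-only control wells, which defines zero, plus 5 of their SD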;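 further: higher percent means stronger block of ClC-1 iodide influx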
Of the large screens only hits and unclear results are named; the others gave an inactive call (follow-up assays come after a bar, where shown).

Cn1cccc1/C=C1\SC(=S)N(CC(=O)O)C1=O	none
O=C(c1cccc(N2C(=O)C3CC=CCC3C2=O)c1)N1CCCc2ccccc21 (configuration not stated)	none
Cc1ccccc1S(=O)(=O)N1[C@@H](c2ccc(F)cc2)C(C(=O)O)=CC[C@H]1c1ccc(Cl)cc1	ANO1 block 100 | TMEM16A reconf 28.0% | HEK293 Ca mobil inactive | YFP-HEK293 quench inactive | ClC-1 inh inactive
CCCCCn1nc(C)c(/C=N/NC(=O)c2ccoc2C)c1C	none
O=C(O)CCc1n[nH]c(=S)[nH]c1=O	none
Cc1cc(Cl)c(S(=O)(=O)N2CCN(c3ccccn3)CC2)cc1OCC(=O)NC1CCCCC1	ANO1 block 100 | TMEM16A reconf inactive | HEK293 Ca mobil inactive | YFP-HEK293 quench inactive | ClC-1 inh inactive
COc1cc(S(=O)(=O)Nc2ccc3nc(C)sc3c2)ccc1NC(C)=O	none (no result: ANO1 block)
CN1/C(=C/C(=O)COC(=O)CN2C(=O)C3CC=CCC3C2=O)C(C)(C)c2ccccc21 (configuration not stated)	none (no result: ANO1 block)
O=C(c1cc2nc(-c3ccc(F)cc3)cc(C(F)(F)F)n2n1)N1CCCCC1c1cccnc1 (configuration not stated)	ANO1 block 100 | TMEM16A reconf 22% | HEK293 Ca mobil inactive | YFP-HEK293 quench inactive | ClC-1 inh inactive
CCCCN(C)CCn1c(=S)[nH]c2ccc(N3CCOCC3)cc2c1=O	ANO1 block 25 | TMEM16A reconf inactive | HEK293 Ca mobil inactive | YFP-HEK293 quench inactive | ClC-1 inh inactive
CCc1ccc(C(C)NC(=O)Cn2cnc3c(=O)n(C)c(=O)n(C)c32)cc1 (configuration not stated)	ANO1 block 25 | TMEM16A reconf inactive | HEK293 Ca mobil inactive | YFP-HEK293 quench inactive | ClC-1 inh inactive
O=C(CNCC1CCCO1)NCc1ccco1 (configuration not stated)	none
Cc1cc(C)n(C(=O)CCCn2cc([N+](=O)[O-])cn2)n1	none
c1ccc(-c2ccc(-c3nc(-c4ccccn4)no3)cc2)cc1	ANO1 block 25 | TMEM16A reconf inactive | HEK293 Ca mobil inactive | YFP-HEK293 quench inactive | ClC-1 inh inactive
CCc1ccc([C@@H]2CC=C(C(=O)O)[C@H](c3ccc(F)cc3)N2S(=O)(=O)c2ccc(C)cc2)cc1	ANO1 block 100 | TMEM16A reconf inactive | HEK293 Ca mobil inactive | YFP-HEK293 quench inactive | ClC-1 inh inactive
CCOC(=O)C1CCN(S(=O)(=O)C(F)(F)c2nc3ccccc3s2)CC1	ANO1 block 100 | TMEM16A reconf 30% | HEK293 Ca mobil inactive | YFP-HEK293 quench inactive | ClC-1 inh inactive
COc1ccc(C2C(C#N)=C(N)Oc3cc(O)ccc32)cc1 (configuration not stated)	none (no result: ANO1 block)
CCC(C)N(C(=O)c1csnn1)C(C(=O)NC(C)(C)C)c1ccccc1 (configuration not stated)	none (no result: ANO1 activ) | TMEM16A reconf inactive | HEK293 Ca mobil inactive | YFP-HEK293 quench inactive | ClC-1 inh inactive
CCOC(=O)C(=O)Nc1ccc(OCc2ccccc2)cc1	none
Cc1ccc(NC(=O)COc2coc(CN3CCN(Cc4ccccc4)CC3)cc2=O)cc1	ANO1 block 25 | TMEM16A reconf inactive | HEK293 Ca mobil inactive | YFP-HEK293 quench inactive | ClC-1 inh inactive
CCOC(=O)C1=C(CSc2nc3ccccc3s2)NC(=O)NC1c1ccc(OC)cc1 (configuration not stated)	ANO1 block 25 | TMEM16A reconf inactive | HEK293 Ca mobil inactive | YFP-HEK293 quench inactive | ClC-1 inh inactive
O=[N+]([O-])c1cc(S(=O)(=O)N2CCCC2)ccc1O	none
Cc1ccc(Nc2nc(-c3cccs3)cs2)nc1	ANO1 block 100 | TMEM16A reconf inactive | HEK293 Ca mobil inactive | YFP-HEK293 quench inactive | ClC-1 inh inactive
O=C(O)C1=CC[C@@H](c2ccc(Cl)cc2)N(S(=O)(=O)c2ccc(Cl)cc2)[C@H]1c1ccc(F)cc1	ANO1 block 100 | TMEM16A reconf inactive | HEK293 Ca mobil inactive | YFP-HEK293 quench inactive | ClC-1 inh inactive
CCN(CC(=O)Nc1ccccc1C(F)(F)F)C(=O)c1cc(-c2ccccc2)nn1-c1ccccc1	none
CCOc1cc(CNc2ccccc2)cc(Br)c1OCC(=O)NC(C)(C)C	ANO1 block 25 | TMEM16A reconf inactive | HEK293 Ca mobil inactive | YFP-HEK293 quench inactive | ClC-1 inh inactive
COc1cccc(N/C=C(\C#N)c2ccc(OCCCF)cc2)c1	ANO1 block 100 | TMEM16A reconf inactive | HEK293 Ca mobil inactive | YFP-HEK293 quench inactive | ClC-1 inh inactive
O=C(c1ccc(CNS(=O)(=O)c2ccccc2)cc1)N1CCN(Cc2ccccc2)CC1	ANO1 block 25 | TMEM16A reconf inactive | HEK293 Ca mobil inactive | YFP-HEK293 quench inactive | ClC-1 inh inactive
C[C@H](NC(=O)[C@H]1N2C(=O)c3ccccc3C2SC1(C)C)C(=O)NCC1CCCO1 (some centres not stated)	none
O=C(Nc1cccc(Cl)c1)N1CCN(Cc2ccccc2)CC1	ANO1 block 100 | TMEM16A reconf inactive | HEK293 Ca mobil inactive | YFP-HEK293 quench inactive | ClC-1 inh inactive
NS(=O)(=O)c1ccc(NCc2ccccc2OCc2ccc(F)cc2)cc1	ANO1 block 100 | TMEM16A reconf inactive | HEK293 Ca mobil inactive | YFP-HEK293 quench inactive | ClC-1 inh inactive
CCCCc1cc(=O)oc2cc(OCC(=O)Nc3cccnc3)c(Cl)cc12	none
COc1ccccc1CC(=O)N(Cc1ccccc1)c1cccc(C)c1	ANO1 block 100 | TMEM16A reconf inactive | HEK293 Ca mobil inactive | YFP-HEK293 quench inactive | ClC-1 inh inactive
COc1cc(CN(C(=O)c2ccco2)c2ccc(C)cc2)ccc1O	none
